# Assays:
# [1] = molecular target: T1, Ephrin type-A receptor 3 (Homo sapiens) (UniProt P29320); details: at 10 µM
# T1 sequence (whole entry): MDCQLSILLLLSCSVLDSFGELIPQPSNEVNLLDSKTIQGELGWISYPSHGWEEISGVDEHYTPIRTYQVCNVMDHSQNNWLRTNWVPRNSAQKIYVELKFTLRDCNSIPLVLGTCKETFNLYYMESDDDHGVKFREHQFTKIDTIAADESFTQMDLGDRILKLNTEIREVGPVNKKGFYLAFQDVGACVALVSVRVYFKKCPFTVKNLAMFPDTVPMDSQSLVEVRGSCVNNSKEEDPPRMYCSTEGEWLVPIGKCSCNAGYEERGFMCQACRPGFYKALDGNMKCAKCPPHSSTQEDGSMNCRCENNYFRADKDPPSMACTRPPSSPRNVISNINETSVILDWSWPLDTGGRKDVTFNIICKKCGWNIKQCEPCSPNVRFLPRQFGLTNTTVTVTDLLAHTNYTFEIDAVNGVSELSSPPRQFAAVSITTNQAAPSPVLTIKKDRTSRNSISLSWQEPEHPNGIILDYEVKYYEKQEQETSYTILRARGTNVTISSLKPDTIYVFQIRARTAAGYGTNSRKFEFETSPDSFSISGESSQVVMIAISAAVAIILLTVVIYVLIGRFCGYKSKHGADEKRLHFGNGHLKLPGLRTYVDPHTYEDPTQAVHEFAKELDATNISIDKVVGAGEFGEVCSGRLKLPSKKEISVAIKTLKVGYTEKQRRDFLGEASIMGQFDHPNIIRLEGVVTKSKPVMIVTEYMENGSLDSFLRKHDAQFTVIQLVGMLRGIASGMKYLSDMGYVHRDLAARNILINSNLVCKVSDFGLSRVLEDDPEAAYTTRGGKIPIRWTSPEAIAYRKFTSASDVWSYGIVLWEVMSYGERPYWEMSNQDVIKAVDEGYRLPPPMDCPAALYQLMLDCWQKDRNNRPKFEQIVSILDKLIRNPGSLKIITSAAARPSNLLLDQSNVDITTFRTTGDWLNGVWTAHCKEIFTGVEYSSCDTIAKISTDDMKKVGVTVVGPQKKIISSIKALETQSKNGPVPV
# [2] = molecular target: Ephrin type-A receptor 4 (Homo sapiens) (UniProt P54764); details: at 1 µM
# Chain of Ephrin type-A receptor 4 (Homo sapiens) (P54764 whole entry): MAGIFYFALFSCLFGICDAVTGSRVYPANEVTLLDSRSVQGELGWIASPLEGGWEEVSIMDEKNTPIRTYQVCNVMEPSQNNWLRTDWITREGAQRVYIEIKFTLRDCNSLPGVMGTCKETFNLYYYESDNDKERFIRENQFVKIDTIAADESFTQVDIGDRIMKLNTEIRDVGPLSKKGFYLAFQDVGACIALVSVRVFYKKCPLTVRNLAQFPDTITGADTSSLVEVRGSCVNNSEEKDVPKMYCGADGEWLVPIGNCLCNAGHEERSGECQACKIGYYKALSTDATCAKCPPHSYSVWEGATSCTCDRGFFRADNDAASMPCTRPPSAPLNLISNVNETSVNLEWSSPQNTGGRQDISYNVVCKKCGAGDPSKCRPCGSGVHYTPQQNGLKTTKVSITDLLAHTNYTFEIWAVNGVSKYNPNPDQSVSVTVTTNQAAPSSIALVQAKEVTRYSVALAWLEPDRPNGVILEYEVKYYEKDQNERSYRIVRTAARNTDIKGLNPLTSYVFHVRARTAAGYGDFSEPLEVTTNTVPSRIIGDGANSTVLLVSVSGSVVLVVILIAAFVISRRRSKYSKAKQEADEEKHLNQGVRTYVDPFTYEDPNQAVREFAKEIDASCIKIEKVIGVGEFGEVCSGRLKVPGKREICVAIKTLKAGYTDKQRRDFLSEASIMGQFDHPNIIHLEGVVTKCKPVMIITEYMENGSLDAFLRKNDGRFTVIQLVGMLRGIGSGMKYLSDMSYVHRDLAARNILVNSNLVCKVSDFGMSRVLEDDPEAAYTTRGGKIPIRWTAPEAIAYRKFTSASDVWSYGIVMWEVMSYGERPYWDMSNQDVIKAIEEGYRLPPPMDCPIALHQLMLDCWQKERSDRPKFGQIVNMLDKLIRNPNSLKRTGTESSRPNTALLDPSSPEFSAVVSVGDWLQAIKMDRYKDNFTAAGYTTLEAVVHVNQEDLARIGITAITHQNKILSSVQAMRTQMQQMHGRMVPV
# [3] = molecular target: Ephrin type-A receptor 4 (Homo sapiens) (UniProt P54764); details: at 10 µM
# [4] = molecular target: Ephrin type-A receptor 5 (Homo sapiens) (UniProt P54756); details: at 1 µM
# Chain of Ephrin type-A receptor 5 (Homo sapiens) (P54756 whole entry): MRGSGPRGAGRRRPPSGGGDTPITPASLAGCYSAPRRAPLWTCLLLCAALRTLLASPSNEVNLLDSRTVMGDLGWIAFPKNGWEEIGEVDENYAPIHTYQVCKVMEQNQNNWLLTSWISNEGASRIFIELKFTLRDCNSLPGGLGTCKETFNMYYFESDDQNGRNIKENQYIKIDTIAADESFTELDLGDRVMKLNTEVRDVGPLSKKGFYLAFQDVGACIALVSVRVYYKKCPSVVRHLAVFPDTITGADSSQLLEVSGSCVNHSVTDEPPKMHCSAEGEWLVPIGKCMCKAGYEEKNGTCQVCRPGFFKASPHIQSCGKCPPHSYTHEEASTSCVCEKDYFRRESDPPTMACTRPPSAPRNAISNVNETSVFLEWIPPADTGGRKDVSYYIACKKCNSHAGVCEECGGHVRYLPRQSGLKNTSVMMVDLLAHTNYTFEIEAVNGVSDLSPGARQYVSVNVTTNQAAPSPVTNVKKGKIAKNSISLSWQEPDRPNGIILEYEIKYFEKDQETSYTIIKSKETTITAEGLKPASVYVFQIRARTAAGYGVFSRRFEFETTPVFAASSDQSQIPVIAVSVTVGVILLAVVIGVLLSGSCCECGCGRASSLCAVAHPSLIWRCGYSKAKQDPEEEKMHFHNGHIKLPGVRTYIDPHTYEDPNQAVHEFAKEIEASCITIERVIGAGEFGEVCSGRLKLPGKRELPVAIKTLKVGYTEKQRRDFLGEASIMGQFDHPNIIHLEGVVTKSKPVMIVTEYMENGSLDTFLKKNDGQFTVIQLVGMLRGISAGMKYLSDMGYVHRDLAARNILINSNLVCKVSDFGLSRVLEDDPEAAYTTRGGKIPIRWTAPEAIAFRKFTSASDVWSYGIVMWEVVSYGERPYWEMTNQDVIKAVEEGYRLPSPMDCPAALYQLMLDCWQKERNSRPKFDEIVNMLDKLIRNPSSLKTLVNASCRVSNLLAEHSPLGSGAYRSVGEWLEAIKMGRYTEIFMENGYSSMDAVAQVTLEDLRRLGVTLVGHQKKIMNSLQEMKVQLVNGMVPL
# [5] = molecular target: Ephrin type-A receptor 5 (Homo sapiens) (UniProt P54756); details: at 10 µM
# [6] = molecular target: Ephrin type-A receptor 7 (Homo sapiens) (UniProt Q15375); details: at 1 µM
# Chain of Ephrin type-A receptor 7 (Homo sapiens) (Q15375 28-998 limits assumed): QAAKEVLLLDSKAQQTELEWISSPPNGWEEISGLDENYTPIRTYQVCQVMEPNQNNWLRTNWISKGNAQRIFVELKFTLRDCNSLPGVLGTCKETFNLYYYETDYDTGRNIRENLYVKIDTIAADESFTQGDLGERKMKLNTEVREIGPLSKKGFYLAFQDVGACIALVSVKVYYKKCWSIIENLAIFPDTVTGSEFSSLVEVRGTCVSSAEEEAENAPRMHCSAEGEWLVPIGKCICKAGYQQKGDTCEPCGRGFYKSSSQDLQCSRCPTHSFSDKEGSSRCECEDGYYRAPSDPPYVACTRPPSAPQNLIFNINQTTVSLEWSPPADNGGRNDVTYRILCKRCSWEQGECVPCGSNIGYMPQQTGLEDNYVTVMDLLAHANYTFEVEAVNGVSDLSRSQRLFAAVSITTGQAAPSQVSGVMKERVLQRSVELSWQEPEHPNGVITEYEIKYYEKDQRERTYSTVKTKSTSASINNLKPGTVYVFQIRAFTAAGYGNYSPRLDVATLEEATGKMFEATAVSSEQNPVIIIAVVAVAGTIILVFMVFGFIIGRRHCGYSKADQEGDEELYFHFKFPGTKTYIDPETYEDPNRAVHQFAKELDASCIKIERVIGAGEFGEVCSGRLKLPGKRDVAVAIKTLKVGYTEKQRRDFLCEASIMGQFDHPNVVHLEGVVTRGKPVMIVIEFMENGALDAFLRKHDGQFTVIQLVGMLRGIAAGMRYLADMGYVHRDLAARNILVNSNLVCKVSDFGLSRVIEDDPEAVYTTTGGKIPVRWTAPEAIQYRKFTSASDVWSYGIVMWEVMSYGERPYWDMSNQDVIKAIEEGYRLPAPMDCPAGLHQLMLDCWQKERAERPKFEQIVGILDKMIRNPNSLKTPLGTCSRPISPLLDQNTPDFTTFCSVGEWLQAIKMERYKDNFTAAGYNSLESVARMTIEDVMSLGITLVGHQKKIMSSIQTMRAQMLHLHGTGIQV
# [7] = molecular target: Ephrin type-A receptor 7 (Homo sapiens) (UniProt Q15375); details: at 10 µM
# [8] = molecular target: T2, Ephrin type-A receptor 8 (Homo sapiens) (UniProt P29322); details: at 1 µM
# T2 sequence (whole entry): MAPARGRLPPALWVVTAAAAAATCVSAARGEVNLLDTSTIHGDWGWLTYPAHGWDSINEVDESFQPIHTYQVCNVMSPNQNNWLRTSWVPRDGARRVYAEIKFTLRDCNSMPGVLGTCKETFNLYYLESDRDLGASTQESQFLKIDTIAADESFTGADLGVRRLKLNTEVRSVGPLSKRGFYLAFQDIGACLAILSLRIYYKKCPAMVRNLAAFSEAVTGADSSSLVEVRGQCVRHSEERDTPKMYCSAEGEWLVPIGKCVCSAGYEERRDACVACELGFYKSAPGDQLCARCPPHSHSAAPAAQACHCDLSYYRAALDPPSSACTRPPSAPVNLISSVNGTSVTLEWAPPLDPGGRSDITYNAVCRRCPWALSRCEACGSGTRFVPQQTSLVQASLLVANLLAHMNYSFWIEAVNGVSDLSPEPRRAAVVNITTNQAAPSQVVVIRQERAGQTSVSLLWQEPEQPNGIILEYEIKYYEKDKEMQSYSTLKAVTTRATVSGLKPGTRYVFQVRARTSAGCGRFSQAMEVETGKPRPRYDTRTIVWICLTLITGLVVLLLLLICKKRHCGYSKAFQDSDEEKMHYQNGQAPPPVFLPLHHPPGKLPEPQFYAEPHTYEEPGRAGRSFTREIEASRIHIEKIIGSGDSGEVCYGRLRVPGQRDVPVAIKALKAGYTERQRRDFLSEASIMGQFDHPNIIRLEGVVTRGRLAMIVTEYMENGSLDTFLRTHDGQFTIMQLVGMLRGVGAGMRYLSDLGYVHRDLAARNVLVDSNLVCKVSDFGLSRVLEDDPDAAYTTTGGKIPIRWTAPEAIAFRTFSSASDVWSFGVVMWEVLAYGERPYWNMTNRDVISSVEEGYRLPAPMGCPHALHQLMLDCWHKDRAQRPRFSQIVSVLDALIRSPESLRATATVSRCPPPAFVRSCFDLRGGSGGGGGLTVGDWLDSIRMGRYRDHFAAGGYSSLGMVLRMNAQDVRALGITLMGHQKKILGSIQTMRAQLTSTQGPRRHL
# [9] = molecular target: T2, Ephrin type-A receptor 8 (Homo sapiens); details: at 10 µM
# [10] = molecular target: T3, Ephrin type-B receptor 1 (Homo sapiens) (UniProt P54762); details: at 1 µM
# T3 sequence (whole entry): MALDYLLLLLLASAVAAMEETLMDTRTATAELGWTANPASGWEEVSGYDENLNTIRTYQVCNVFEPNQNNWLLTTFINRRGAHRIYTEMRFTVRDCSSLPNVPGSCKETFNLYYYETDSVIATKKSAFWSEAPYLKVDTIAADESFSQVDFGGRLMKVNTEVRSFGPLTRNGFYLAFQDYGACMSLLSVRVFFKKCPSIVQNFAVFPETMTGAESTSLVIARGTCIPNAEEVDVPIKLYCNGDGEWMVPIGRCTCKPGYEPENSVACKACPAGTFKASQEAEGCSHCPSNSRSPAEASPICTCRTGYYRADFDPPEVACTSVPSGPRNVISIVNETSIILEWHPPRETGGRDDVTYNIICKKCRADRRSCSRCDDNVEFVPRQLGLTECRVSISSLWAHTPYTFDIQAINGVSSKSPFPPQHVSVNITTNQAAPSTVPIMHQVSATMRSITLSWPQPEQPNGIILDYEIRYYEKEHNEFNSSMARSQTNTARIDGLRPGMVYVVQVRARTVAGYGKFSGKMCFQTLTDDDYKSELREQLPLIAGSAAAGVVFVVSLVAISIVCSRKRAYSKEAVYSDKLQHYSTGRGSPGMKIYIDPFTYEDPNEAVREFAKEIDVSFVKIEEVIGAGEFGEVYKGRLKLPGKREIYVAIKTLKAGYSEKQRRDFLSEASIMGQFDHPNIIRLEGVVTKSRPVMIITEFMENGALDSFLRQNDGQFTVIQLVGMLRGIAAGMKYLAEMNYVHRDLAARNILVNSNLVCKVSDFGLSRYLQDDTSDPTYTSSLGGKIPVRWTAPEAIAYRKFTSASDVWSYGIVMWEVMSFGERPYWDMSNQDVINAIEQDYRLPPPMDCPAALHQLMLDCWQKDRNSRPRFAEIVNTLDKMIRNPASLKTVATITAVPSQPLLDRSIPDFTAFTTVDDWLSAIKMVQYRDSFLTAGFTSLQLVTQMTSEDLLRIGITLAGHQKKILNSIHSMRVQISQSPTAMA
structure (smiles),measurement,setting,value
CC(=O)O/N=C1\C(=C2\C(=O)Nc3cc(Br)ccc32)Nc2ccccc21,residual activity,[1],38%
same,residual activity,[2],112%
same,residual activity,[3],84%
same,residual activity,[4],99%
same,residual activity,[5],47%
same,residual activity,[6],100%
same,residual activity,[7],79%
same,residual activity,[8],84%
same,residual activity,[9],77%
same,residual activity,[10],86%

# Reference: ChEMBL document CHEMBL2218924, “A broad activity screen in support of a chemogenomic map for kinase signalling research and drug discovery” (Biochem J, 2013)
